Source: PubChem
Rows were chosen to be rich in hits. Some 11% of all compounds tested hit in one or more screens of this group.
NS1 function inh = qHTS Assay for Inhibitors of Influenza NS1 Protein Function. Potency, µM (series often up to 46.1 µM), for the others: at the highest dose activity, positive = more growth. 0.4% of 270,000 active. AID 2326, 2010; calls by dose curve; further: actives are rising curves; nearly all actives have a fitted effect of over 50% in size
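S. cerevisiae expressing influenza A NS1, grown in glucose, washed, then diluted 1:100 into pH 6.0 -URA galactose medium with 23 nl compound. Growth recovery read as OD600; NS1-free strain serves as control.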
Sm TGR inh = qHTS Assay for the Inhibitors of Schistosoma Mansoni Peroxiredoxins. Potency, µM (titrated, usually from 114 µM), inactives show top-dose activity change, negative = inhibition, usual class: inhibitors. purified TGR, DTNB reduction, TNB absorbance 405 nm. Schistosoma mansoni thioredoxin glutathione reductase (TGR), Q962Y6. 3% of 360,000 active. AID 485364, 2010; further: on the % scale 0 is the no-effect control and ±100 the full control effect; nearly all actives have a fitted effect of over 60% in size
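First, TGR (20 nM dispensed) and NADPH were mixed with compound. Second, a 15 min room-temperature incubation followed. Third, further NADPH and then DTNB were added to start the reaction. Finally, TNB absorbance was monitored kinetically.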
AMA1 RON2 block = qHTS for Inhibitors of AMA1-RON; Towards Development of Antimalarial Drug Lead: Primary Screen; Plasmodium falciparum AMA1 (3D7) - RON2 peptide interaction; AlphaScreen AMA1-biotinylated RON2 peptide binding; Potency, µM (highest dose often 58.2 µM), inactives show at the top dose activity change, negative = inhibition, actives largely listed as inhibitors; 0.2% of 360,000 active;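 further: 0% = vehicle wells and -100% = peptide control; nearly all actives have a fitted effect of over 45% in size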
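AMA1 (3D7) with his tag at 25 nM final met compounds first, then biotinylated RON2 peptide at 25 nM; detection used donor plus acceptor beads, 10 µg/mL apiece, read by AlphaScreen after 30 min at room temperature.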
Pf growth 96h = Primary qHTS for delayed death inhibitors of the malarial parasite plastid, 96 hour incubation | 6.9% of 320,000 active | P. falciparum luciferase reporter growth, 96 h | Potency, µM (highest dose often 28.7 µM), for inactives: top-dose activity change, negative = inhibition, hits mostly inhibitors; further: on the % scale 0 is the no-effect control and ±100 the full control effect
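Plates of compound plus infected erythrocytes (2% hematocrit, 0.05% parasitemia final) incubate 96 hours, 37 C, 5% CO2. Detection reagent added; reduced luminescence from the parasites' luciferase reporter flags inhibition.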
Pf growth 48h = Primary qHTS for delayed death inhibitors of the malarial parasite plastid, 48 hour incubation | P. falciparum luciferase growth in erythrocytes, 48 h | Potency, µM (titrated, usually from 28.7 µM), inactives show at the highest dose activity change, negative = inhibition, usual class: inhibitors | 5.9% of 310,000 active; further: on the % scale 0 is the no-effect control and ±100 the full control effect
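First compound was added to culture medium, then infected red cells at 0.1% parasitemia and 2% hematocrit (final). After incubation at 37 C under 5% CO2, luciferase detection reagent was dispensed and light output recorded.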
Starred values were filed as active, the others as inactive; ! = a repeat was not active. Unless noted, the call rests on the fitted dose curve; in most records, active means well fitted curve in the direction sought with a large enough effect; inconclusive means small, poorly fitted or top-dose-only effect, or another doubt; inactive means no such curve, though single readings can be large; an effect the other way counts as inactive or inconclusive. Potency means the concentration at half of the fitted maximal effect.

How did COCCn1nnnc1C(c1ccccc1OC)N1CCN(C(=O)c2ccco2)CC1 (stereo unspecified) do in these assays?
NS1 function inh: -3%; Sm TGR inh: 28%; AMA1 RON2 block: 0%; Pf growth 96h: 17%; Pf growth 48h: -19%

Results for O=C(NC1CCCCCCC1)c1ccc(Br)cc1 ?
AMA1 RON2 block: -6%

How did COc1ccccc1N1CCN(C2CC(=O)N(c3cccc(Cl)c3)C2=O)CC1 (stereo unspecified) do in these assays?
NS1 function inh: -30%; Sm TGR inh: 40µM*; AMA1 RON2 block: 19%; Pf growth 96h: inconclusive; Pf growth 48h: 30%

Results for CCOC(=O)C1CCCN(S(=O)(=O)c2ccc3ccccc3c2)C1 (stereo unspecified) ?
NS1 function inh: -17%; Sm TGR inh: 2%; AMA1 RON2 block: 42%; Pf growth 96h: -6%; Pf growth 48h: 102%

How did Cc1ccc2nc(C)cc(C(=O)N3CCCC(N4CCN(c5ccccc5C)CC4)C3)c2c1 (stereo unspecified) do in these assays?
NS1 function inh: -42%; Sm TGR inh: 1%; AMA1 RON2 block: 12%; Pf growth 96h: 1%; Pf growth 48h: 12µM*

Results for COc1ccc(OC)c(C2C=C(C34CC5CC(CC(C5)C3)C4)NC(=S)N2)c1 (stereo unspecified) ?
NS1 function inh: 18%; Sm TGR inh: -8%; AMA1 RON2 block: -20%; Pf growth 96h: 2.6µM*; Pf growth 48h: 8.3µM*

Results for Cc1ccc(NNC2CC(=O)N(c3cccc(Cl)c3)C2=O)cc1 (stereo unspecified) ?
Sm TGR inh: 45µM*; AMA1 RON2 block: 11%; Pf growth 96h: 284%; Pf growth 48h: 20%

How did CCN(CC)P(=O)(Nc1cccc(C(F)(F)F)c1)c1ccc(N(C)C)cc1NC(=O)c1ccco1 (stereo unspecified) do in these assays?
NS1 function inh: 24%; Sm TGR inh: -13%; AMA1 RON2 block: inconclusive; Pf growth 96h: 1.9µM*; Pf growth 48h: 2.1µM*

What do the screens show for `COc1cc(C(=O)OCC(=O)NCCCc2ccccc2)ccc1OCC(C)C`?
NS1 function inh: 13%; Sm TGR inh: -16%; AMA1 RON2 block: -6%; Pf growth 96h: 5.9µM*; Pf growth 48h: inconclusive

Results for COc1ccc(CNC(=O)C2(CC3CC(c4ccccc4)=NO3)CCN(C(=O)OC(C)(C)C)CC2)cc1 (stereo unspecified) ?
AMA1 RON2 block: -1%

What do the screens show for `CCCCCCCCCCCCCCC[C@@H](O)[C@@H](N)CO`?
AMA1 RON2 block: 12%

Results for Cc1oc(-c2ccccc2)nc1Cn1cccc1C1=NC(c2ccccc2)CO1 (stereo unspecified) ?
NS1 function inh: -33%; Sm TGR inh: 14%; AMA1 RON2 block: inconclusive; Pf growth 96h: 5.2µM*; Pf growth 48h: inconclusive

How did COc1ccccc1C(=O)N(Cc1ccccc1)c1ccc(C)cc1 do in these assays?
NS1 function inh: -12%; Sm TGR inh: 15%; AMA1 RON2 block: -2%; Pf growth 96h: inconclusive; Pf growth 48h: inconclusive

What do the screens show for `Cc1ccc(N2C(=O)/C(=C/c3ccc(CN(CCC#N)S(C)(=O)=O)o3)C(=O)NC2=S)cc1`?
NS1 function inh: 3%; Sm TGR inh: 2.8µM*; AMA1 RON2 block: 0%; Pf growth 96h: inconclusive; Pf growth 48h: 24%

Results for CC(C)(C)OC(=O)CC[C@@H](C(=O)N1CCN(C(=O)OC(C)(C)C)CC1)n1cc(C(Cc2ccc(O)cc2)NC(=O)OC(C)(C)C)nn1 (stereo partly specified) ?
NS1 function inh: -2%; Sm TGR inh: -14%; AMA1 RON2 block: -5%; Pf growth 96h: 4.7µM*; Pf growth 48h: inconclusive

Results for CC(C)C[C@@H](COCc1ccc(F)cc1)N1CCN(C(=O)c2cccc(C(F)(F)F)c2)CCC1=O ?
AMA1 RON2 block: 4%

How did Cc1cc(O)c(C=Nc2ccc(N3CCOCC3)cc2)c(C)c1Cl do in these assays?
NS1 function inh: 3%; Sm TGR inh: -18%; AMA1 RON2 block: -2%; Pf growth 96h: inconclusive; Pf growth 48h: -2%

How did CN1CCN(c2oc(-c3ccccc3F)nc2S(=O)(=O)c2ccc(Cl)cc2)CC1 do in these assays?
NS1 function inh: -11%; Sm TGR inh: -9%; AMA1 RON2 block: -24%; Pf growth 96h: 0%; Pf growth 48h: -13%

What do the screens show for `Cc1nn(Cc2ccccc2)c(C)c1CCC(=O)O`?
NS1 function inh: 6%; Sm TGR inh: -2%; AMA1 RON2 block: 16%; Pf growth 48h: 16%

How did C=CCn1c(C)c(/C=C/c2cc[n+](C)cc2)c2ccccc21 do in these assays?
NS1 function inh: 3%; Sm TGR inh: 4%; AMA1 RON2 block: -10%; Pf growth 96h: 4%; Pf growth 48h: 0.74µM*

How did CN(Cc1ccccc1)C(=O)C1CCN(S(=O)(=O)c2ccc3nc4c(c(C(=O)O)c3c2)CCCC4)CC1 do in these assays?
NS1 function inh: 18%; Sm TGR inh: inconclusive; AMA1 RON2 block: 37%; Pf growth 96h: inconclusive; Pf growth 48h: inconclusive

How did Cc1ccc(C2=NC(=O)/C(=C/c3cc(O)c(O)c(Br)c3)S2)cc1 do in these assays?
Sm TGR inh: -32%; AMA1 RON2 block: inconclusive; Pf growth 96h: 35%; Pf growth 48h: 10µM*

Results for OCC1(Cc2cccc(Cl)c2)CCCN(Cc2cnn(-c3ccccc3)c2)C1 (stereo unspecified) ?
NS1 function inh: 3%; Sm TGR inh: 7%; AMA1 RON2 block: -7%; Pf growth 96h: -8%; Pf growth 48h: 8.3µM*

Results for CCN(CC)Cc1c[nH]c2ccccc12 ?
NS1 function inh: -9%; Sm TGR inh: inconclusive; AMA1 RON2 block: -3%; Pf growth 96h: 8.3µM*; Pf growth 48h: inconclusive

What do the screens show for `CCCCN(CC)CCCNC(=O)C1CCN(c2nc3ccc(CC)cc3s2)CC1`?
Sm TGR inh: -11%

How did CN(c1ccccc1)S(=O)(=O)c1cccc(NC(=O)c2cccc(C#N)c2)c1 do in these assays?
Sm TGR inh: -2%; AMA1 RON2 block: 3%; Pf growth 96h: inconclusive; Pf growth 48h: 13µM*

What do the screens show for `O=S(=O)(c1ccccc1)N1CCN(C/C=C/c2ccccc2)CC1`?
NS1 function inh: 2%; Sm TGR inh: 13%; AMA1 RON2 block: -10%; Pf growth 96h: 33%; Pf growth 48h: 10%

What do the screens show for `Cc1nc([N+](=O)[O-])c(Br)n1CC(=O)c1ccc2ccccc2c1`?
NS1 function inh: -219%; Sm TGR inh: 14µM*; AMA1 RON2 block: -3%; Pf growth 96h: inconclusive

What do the screens show for `Cc1ccc2c(c1)C1CN(C)CCC1N2C(=O)COc1ccccc1F` (stereo unspecified)?
NS1 function inh: 0%; Sm TGR inh: 6%; AMA1 RON2 block: -12%; Pf growth 96h: 12µM*; Pf growth 48h: inconclusive

What do the screens show for `Cc1ccc(C(C(=O)NC2CCCCC2)N(Cc2cccnc2)C(=O)c2csnn2)cc1` (stereo unspecified)?
NS1 function inh: 1%; Sm TGR inh: -7%; AMA1 RON2 block: 1%; Pf growth 96h: -15%; Pf growth 48h: -25%

How did CCC(C)(C)NC(=O)C(c1ccco1)N(C(=O)Cn1nnc2ccccc21)c1ccc2c(c1)OCO2 (stereo unspecified) do in these assays?
NS1 function inh: -7%; Sm TGR inh: -2%; AMA1 RON2 block: -2%; Pf growth 96h: 7.4µM*; Pf growth 48h: inconclusive

Results for O=[N+]([O-])c1ccc(/C=N/N2CCN(c3ccncc3S(=O)(=O)N3CCCCC3)CC2)cc1 ?
NS1 function inh: 10%; Sm TGR inh: 0%; AMA1 RON2 block: 1%; Pf growth 96h: 4.1µM*; Pf growth 48h: inconclusive

Results for CC(=O)c1cccc(CN2CCN(Cc3ccc(C)cc3)C(CCO)C2)c1 (stereo unspecified) ?
NS1 function inh: -1%; Sm TGR inh: -19%; AMA1 RON2 block: -4%; Pf growth 96h: 1%; Pf growth 48h: 28%

Results for Cc1c(CCOC(=O)c2ccc(N3CCOCC3)c([N+](=O)[O-])c2)sc[n+]1CC#N ?
NS1 function inh: 5%; Sm TGR inh: 0.89µM*; AMA1 RON2 block: 36%; Pf growth 96h: inconclusive; Pf growth 48h: 95%
